Data taken from PubChem BioAssay (NCATS).
For part of these data: Entries with a potency or affinity are not part of this list. Calls of active or inactive are those of the source. Calls come from the whole dose curve.

Assays:
[1] = Ebola virus entry assay, blue channel fluorescence
[2] = Ebola virus entry assay, green fluorescence channel
[3] = Ebola virus entry assay, ratio channel readout

Row | Compound | outcome [1] | outcome [2] | outcome [3] | AC50 [1]
1 | CO[C@@H]1[C@@H](O[C@@H]2O[C@H](C)[C@@H](O[C@H]3C[C@@](C)(O)[C@@H](O)[C@H](C)O3)[C@H](N(C)C)[C@H]2O)[C@@H](CC=O)C[C@@H](C)[C@@H](O[C@@H]2CC[C@H](N(C)C)[C@@H](C)O2)/C=C/C=C/C[C@@H](C)OC(=O)C[C@H]1O | inactive | inactive | inactive | –
2 | NC(N)=Nc1nc(CSCC/C(N)=N/S(N)(=O)=O)cs1 | inactive | inactive | inactive | –
3 | CCNC(=O)[C@@H]1CCCN1C(=O)[C@H](CCCN=C(N)N)NC(=O)[C@H](CC(C)C)NC(=O)[C@@H](CC(C)C)NC(=O)[C@H](Cc1ccc(O)cc1)NC(=O)[C@H](CO)NC(=O)[C@H](Cc1c[nH]c2ccccc12)NC(=O)[C@H](Cc1cnc[nH]1)NC(=O)[C@@H]1CCC(=O)N1 | inactive | inactive | inactive | –
4 | CCCCC(C)(O)C/C=C/[C@H]1[C@H](O)CC(=O)[C@@H]1CCCCCCC(=O)OC (some centres not stated) | inactive | inactive | inactive | –
5 | COCC1=C(C(=O)OC(C)OC(=O)OC(C)C)N2C(=O)[C@@H](NC(=O)/C(=N\OC)c3csc(N)n3)[C@H]2SC1 (some centres not stated) | inactive | inactive | inactive | –
6 | COc1cc(C)c(/C=C/C(C)=C/C=C/C(C)=C/C(=O)O)c(C)c1C | inactive | inactive | inactive | –
7 | CO[C@H]1C[C@@H]2CC[C@@H](C)[C@@](O)(O2)C(=O)C(=O)N2CCCC[C@@H]2C(=O)O[C@H]([C@@H](C)C[C@@H]2CC[C@H](O)[C@H](OC)C2)CC(=O)[C@H](C)C=C(C)[C@@H](O)[C@@H](OC)C(=O)[C@H](C)C[C@H](C)C=CC=CC=C1C | inactive | inactive | inactive | –
8 | O=C(O)C[C@H](O)C[C@H](O)/C=C/c1c(C2CC2)nc2ccccc2c1-c1ccc(F)cc1 | inactive | inactive | inactive | –
9 | C=CC1=C(C(=O)O)N2C(=O)[C@@H](NC(=O)/C(=N/OCC(=O)O)c3csc(N)n3)[C@H]2SC1 (stereo in doubt) | inactive | inactive | inactive | –
10 | CC(C)CN(C[C@@H](O)[C@H](Cc1ccccc1)NC(=O)O[C@@H]1CCOC1)S(=O)(=O)c1ccc(N)cc1 | inactive | inactive | inactive | –
11 | CN[C@H](CC(C)C)C(=O)N[C@H]1C(=O)N[C@@H](CC(N)=O)C(=O)N[C@H]2C(=O)N[C@H]3C(=O)N[C@H](C(=O)N[C@@H](C(=O)O)c4cc(O)cc(O)c4-c4cc3ccc4O)[C@H](O)c3ccc(c(Cl)c3)Oc3cc2cc(c3O[C@@H]2O[C@H](CO)[C@@H](O)[C@H](O)[C@H]2O[C@H]2C[C@](C)(N)C(O)[C@H](C)O2)Oc2ccc(cc2Cl)[C@H]1O (some centres not stated) | inactive | inactive | inactive | –
12 | CN(C)CCOc1ccc(/C(=C(/CCCl)c2ccccc2)c2ccccc2)cc1 | – | inactive | inactive | 4.47 µM (active)
13 | Nc1nc(NC2CC2)c2ncn([C@@H]3C=C[C@@H](CO)C3)c2n1 | inactive | inactive | inactive | –
14 | NC(=O)[C@@H]1CCCN1C(=O)[C@H](Cc1cnc[nH]1)NC(=O)[C@@H]1CCC(=O)N1 | inactive | inactive | inactive | –
15 | O=C(O)c1cc(N=Nc2ccc(O)c(C(=O)O)c2)ccc1O | inactive | inactive | inactive | –
16 | N#Cc1ccc(C(c2ccc(C#N)cc2)n2cncn2)cc1 | inactive | inactive | inactive | –
17 | CO[C@@]1(NC(=O)C2SC(=C(C(N)=O)C(=O)O)S2)C(=O)N2C(C(=O)O)=C(CSc3nnnn3C)CS[C@@H]21 (some centres not stated) | inactive | inactive | inactive | –
18 | COc1cc(Br)c(C[N+]2(CCOCCC3CCC4CC3C4(C)C)CCOCC2)cc1OC (configuration not stated) | inactive | inactive | inactive | –
19 | CN1CCN2c3ncccc3Cc3ccccc3C2C1 (configuration not stated) | inactive | inactive | inactive | –
20 | CC(C)(S)[C@@H](N)C(=O)O | inactive | inactive | inactive | –
21 | CO[C@H]1C=CO[C@@]2(C)Oc3c(C)c(O)c4c(O)c(c(/C=N/N5CCN(C6CCCC6)CC5)c(O)c4c3C2=O)NC(=O)/C(C)=C\C=C[C@H](C)[C@H](O)[C@@H](C)[C@@H](O)[C@@H](C)[C@H](OC(C)=O)[C@@H]1C | inactive | inactive | inactive | –
22 | Cn1nnc2c(C(N)=O)ncn2c1=O | inactive | inactive | inactive | –
23 | CCCCCCCN(CC)CCCC(O)c1ccc(NS(C)(=O)=O)cc1 (configuration not stated) | inactive | inactive | inactive | –
24 | CC(=O)N=c1sc(S(N)(=O)=O)nn1C | inactive | inactive | inactive | –
